From PubChem BioAssay
CHRM1 PAM: human M1 muscarinic receptor positive allosteric modulators, primary screen, CHO-K1 cells, Fluo-8 calcium fluorescence, 1536-well. 360,000 compounds, 0.088% hits. activation, % at 3 µM. Muscarinic acetylcholine receptor M1 (Homo sapiens), P11229. CHO-K1 hM1, ACh EC20; 0% = ACh EC20, 100% = maximal ACh; in the data active means activation above about 19%, passing the limit was not always enough
Target sequence (P11229 whole entry, looked up): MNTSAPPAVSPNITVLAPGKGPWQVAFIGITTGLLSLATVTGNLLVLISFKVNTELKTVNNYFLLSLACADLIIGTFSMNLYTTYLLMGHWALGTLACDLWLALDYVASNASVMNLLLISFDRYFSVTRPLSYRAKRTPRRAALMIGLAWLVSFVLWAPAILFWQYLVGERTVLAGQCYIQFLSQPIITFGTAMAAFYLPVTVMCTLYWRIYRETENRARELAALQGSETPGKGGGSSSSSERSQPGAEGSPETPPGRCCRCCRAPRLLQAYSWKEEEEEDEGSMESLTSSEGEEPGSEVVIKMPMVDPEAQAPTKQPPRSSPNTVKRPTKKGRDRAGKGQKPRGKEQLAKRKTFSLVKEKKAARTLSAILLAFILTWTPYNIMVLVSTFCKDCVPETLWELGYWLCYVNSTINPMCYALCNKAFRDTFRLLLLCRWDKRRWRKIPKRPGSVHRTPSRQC
M1 ag: human M1 muscarinic receptor agonists, primary screen, Fluo-8 calcium fluorescence, CHO-K1 cells, HTS; Muscarinic acetylcholine receptor M1 (Homo sapiens), P11229; CHO-K1 hM1, agonist mode; 0% DMSO, 100% acetylcholine EC100; activation, % at 3 µM; 360,000 compounds, 0.33% hits; AID 588814, 2011;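 active means activation above the run's mean compound activation plus 3 SD, cut at about 16% in these data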;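 further: peak over basal fluorescence ratio within a 140 s kinetic read after compound addition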
CHO-K1 Ca PAM: nonselective calcium activators in parental CHO-K1 cells, primary screen, counter-screen for M1 PAM project, cell-based, Fluo-8 calcium fluorescence, full deck, 1536-well. ATP EC20; 0% at ATP EC20, 100% at ATP max. activation, % at 3 µM. 360,000 compounds, 0.02% hits. AID 602247, 2012;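 active means activation above the run cutoff, the mean activation of all test compounds plus 3 SD, cut at about 40% in these data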;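 further: peak over basal fluorescence ratio in a 140 s read after ATP addition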
CHO-K1 Ca ag: counter-screen for M1 agonists: effect in parental CHO-K1 cells; activation, % at 3 µM; 360,000 compounds, 0.48% hits; Fluo-8 calcium fluorescence; scaled to maximal ATP response, vehicle zero; in the data active means activation above about 15%;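 further: untransfected CHO-K1 host cells lacking M1 receptor as counterscreen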
CHO-K1 Ca antag: counter-screen for M1 antagonists: effect in parental CHO-K1 cells; AID 602250; ATP-induced calcium, Fluo-8 fluorescence; 360,000 compounds, 0.6% hits; inhibition, % at 3 µM;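 active means inhibition above a per-plate cutoff, the plate's mean sample inhibition plus 3 SD, cut at about 24% in these data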
M1 antag: human M1 muscarinic receptor antagonists, primary screen, CHO-K1 cells, Fluo-8 calcium fluorescence, 1536-well; Muscarinic acetylcholine receptor M1 (Homo sapiens), P11229; CHO-K1 hM1, ACh EC80 antagonist; inhibition, % at 3 µM; 360,000 compounds, 1.3% hits; AID 588852, 2011;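 active means percent inhibition above its own plate's cutoff, namely the mean of that plate's compound wells plus 3 SD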;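 further: peak over basal fluorescence ratio during 140 s after agonist addition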
Each line names hits and unclear results; the compound was inactive in the other large screens. The list is not random: actives were taken first. Their share in the collection is about 2.3%.

O=C1CC(N2CCN(c3ccc(O)cc3)CC2)C(=O)N1Cc1cccs1 (stereo not given)	none
CCCCC(=O)Nc1ccc2c(c1)nc(CCN1CCN(c3ccccn3)CC1)n2C	M1 antag 74
CC(C)(C)N(CC#CCC1(O)c2ccccc2-c2ccccc21)CCO	none
CC1(C(=O)Nc2cccc(OC(F)(F)F)c2)Cc2c(-c3ccc(C(N)=O)cc3)ccnc2O1 (stereo not given)	none
O=C(Nc1ccc(Cl)c(Cl)c1)OCc1cccnc1	CHO-K1 Ca antag 27, M1 antag 33
CCC(=O)N1CCN(c2ccc(NC(=S)NC(=O)COc3ccccc3)cc2)CC1	M1 antag 30.0
CC(=O)NC(c1ccccc1)c1nc(-c2ccc(Cl)cc2)cs1 (stereo not given)	none
CCCCCCN1C[C@H](n2cc(-c3ccc(F)cc3)nn2)[C@@H](O)C[C@@H]1c1ccc(C)cc1	M1 antag 19
Cc1cc(OC(=O)c2c(Cl)cc(Cl)cc2Cl)nc(C)n1	CHRM1 PAM 24
COCCCn1c(N)c(-c2nc3ccccc3n2C)c2nc3ccccc3nc21	M1 antag 28
C[C@@H]1CN([C@@H](C)CO)C(=O)c2cc(Br)cnc2O[C@H]1CN(C)C(=O)CCN1CCCCC1	none
Cc1cc(C)cc(NC(=O)CN2CCCN(S(=O)(=O)c3ccc(Br)s3)CC2)c1	none
COc1c2ccoc2nc2c(OC)c(OC[C@@H](O)C(C)(C)O)ccc12	none
CCN(CC(=O)Nc1ccc(NC(C)=O)cc1)C(=O)CCCSc1nc2ccccc2[nH]1	none
c1ccc(C2[C@H]3CN(CC4CCCCC4)[C@H](c4ccccc4)C34CC2(c2ccccc2)C4)cc1 (stereo not given in full)	none
COc1ccc(C(=O)NNC(=S)NC(=O)C(C)(C)C)cc1	M1 ag 77, CHO-K1 Ca ag 86
Cc1ccc(SC(=O)c2c([N+](=O)[O-])c(C)nn2C)cc1	M1 antag 62
CCOc1cc(/C=C2\SC(=S)N(NS(=O)(=O)c3ccccc3)C2=O)ccc1O	none
CCC(C(=O)N1CCN(c2ncccn2)CC1)c1ccccc1 (stereo not given)	M1 antag 27.3
Cc1cc(C)n(CC(=O)Nc2ccc(N3CCOCC3)c(Cl)c2)c(=O)c1C#N	none
O=C(CN1CCN(c2ncc(C(F)(F)F)cc2Cl)CC1)N1CCN(c2ncc(C(F)(F)F)cc2Cl)CC1	none
CN(CC(=O)Nc1ccc(Cl)c(C(F)(F)F)c1)C(=O)c1cccc(N2C(=O)CCC2=O)c1	none
Cc1ccc(NC(=O)c2cccc(S(=O)(=O)N3CCN(C)CC3)c2)cc1F	none
Cc1cccc(C(=O)NN2S(=O)(=O)c3ccccc3S2(=O)=O)c1	M1 antag 33
NC(=O)CC(NC(=O)Cc1cccc2ccccc12)c1ccc(NC2CCN(Cc3ccccc3)CC2)c([N+](=O)[O-])c1 (stereo not given)	none
COc1ccc(-c2cc(C(=O)N(C)Cc3cccc(OC)c3OC)c3ccccc3n2)cc1OC	none
Cc1ccc(C)c(OC(=O)c2cccc(S(=O)(=O)N3CCN(C)CC3)c2)c1	none
Cc1cn([C@H]2C[C@H](O)[C@@H](CCC(=O)NCc3cccs3)O2)c(=O)[nH]c1=O	CHO-K1 Ca antag 24
COc1ccc(-n2nnnc2CNC(=O)C2CC(=O)N(c3ccc(F)cc3)C2)cc1 (stereo not given)	CHO-K1 Ca antag 27.6
Cc1noc(C)c1COc1ccc(C(=O)OCC(=O)Nc2ccc(C(=O)N(C)C)cc2)cc1	none
C[C@@H](CN1C2=NC[C@H](Cc3ccc(O)cc3)N2C[C@H]1Cc1ccc(O)cc1)NC(=O)CCC1CCCCC1	none
Cc1ccc(Nc2nc3nonc3[nH]c2=O)cc1Cl	CHO-K1 Ca antag 29.6
COc1ccc(N(C)S(=O)(=O)c2cccc(C(=O)NCC(c3cccs3)N(C)C)c2)cc1 (stereo not given)	M1 antag 52
Cc1ccc(NC(=O)C2CCCN(C3=NS(=O)(=O)c4ccccc43)C2)c(O)c1 (stereo not given)	CHO-K1 Ca antag 26
C1=C(CCNc2ncnc3c2[nH]c2ccccc23)CCCC1	CHO-K1 Ca ag 15, CHO-K1 Ca antag 29
CN1CCN(c2ccc(NC(=S)NC(=O)c3cccc4ccccc34)cc2)CC1	M1 antag 45.2
Cc1c(CCOC(=O)c2ccc(Cl)cc2Cl)sc[n+]1CC(=O)c1ccccc1	M1 antag 95
CC(C)NC(=O)c1csc(COCCO)n1	none
Cc1cc(C)nc(/N=C(\N)Nc2cccc(OCc3ccccc3)c2)n1	M1 ag 26.4, CHO-K1 Ca ag 46.5, M1 antag 59.0
Cc1sc2nc(CN3CCOCC3)nc(N3CCC(C(N)=O)CC3)c2c1C	CHO-K1 Ca antag 25
O=C(CCl)Nc1ccccc1Sc1ccccc1	CHO-K1 Ca antag 24
COc1ccnc(Oc2ccccc2)c1C(N)=O	CHO-K1 Ca antag 27
CCCC(=O)N(Cc1cc(=O)[nH]c2ccccc12)c1ccc(C)cc1	M1 antag 57
CCN1CCN(c2ccc(S(=O)(=O)N3CCOCC3)cc2NC(=O)c2cc(F)c(F)c(F)c2F)CC1	none
Cc1ccc(S(=O)(=O)N2CCCC(C(=O)NCCc3ccc4c(c3)OCO4)C2)cc1 (stereo not given)	CHO-K1 Ca antag 24.1
O=C(Cc1cccs1)Nn1c(Cc2cccs2)nc2ccccc2c1=O	CHO-K1 Ca antag 30
Cc1nc2ccccn2c1C(=O)NNC(=O)Nc1cccc(C(F)(F)F)c1	none
C/C(=N\NC(=O)c1cccc(S(=O)(=O)N2CCOCC2)c1)c1ccc(C)cc1	none
COc1ccc(CNc2ncnc3c2[nH]c2cc(OC)c(OC)cc23)cc1	none
Cc1ccc(N2C(=O)CC(NNc3nc4ccccc4s3)C2=O)cc1 (stereo not given)	CHO-K1 Ca ag 17
O=C(Cn1nnc2ccccc2c1=O)NCC1CCC(C(=O)O)CC1 (stereo not given)	CHO-K1 Ca ag 18
COc1ccc(C(C(=O)NCC2CCCO2)N(C(=O)CNC(=O)c2ccco2)c2ccccc2)cc1OC (stereo not given)	none
CCN(CC)CCN1C(=O)c2ccccc2NC1c1ccccc1F (stereo not given)	M1 antag 89
C[N+](=O)C1C(=O)Nc2ccccc21 (stereo not given)	none (no result: CHRM1 PAM, M1 ag, M1 antag)
